The list is a sample of the results.
aSyn 5UTR act: Activators working through SNCA 5'UTR binding (MLPCN). activity score, % (tested at 7.5 µM), hits read low. 300,000 compounds, 7.1% hits. alpha-synuclein 5'UTR reporter, activators screen; in the data active = activity score below about -60%
Numbers stand for hits; n = inactive.

SMILES	aSyn 5UTR act
Cc1ccc(N2C(=O)CC(SCC(=O)Nc3ccc(S(N)(=O)=O)cc3)C2=O)cc1 (stereo not drawn)	-76.5
COc1ccc(C(=O)N2CCc3ccccc32)cc1	-89
C/C(=N\N=C(/C)c1cccc(N)c1)c1cccc(N)c1	-111
Cc1nc2c(sc3nc4c(cc32)COC(C)(C)C4)c(=O)n1Cc1ccccc1	-108.8
CCC(=O)Nc1cccc(NC(=O)c2ccc3c(c2)OCCO3)c1	-105
COc1cc(/C=C(/C#N)c2nc3ccccc3[nH]2)ccc1OC(=O)c1ccco1	-114
O=S(=O)(c1ccc(F)cc1)c1snnc1-c1ccccc1	-76
Cc1noc(NC(=O)c2ccc(Cl)cc2)c1Cl	-70
CC(=O)N(/N=C1\Sc2ccccc2C1=O)c1ccccc1C	-170
CCOC(=O)c1ccc(NC(=O)c2ccccc2[N+](=O)[O-])cc1	-76
COc1ccc(NC(=O)c2cc(CN3C(=O)c4ccccc4C3=O)ccc2OC)cn1	-85.9
CCOc1ccccc1NC(=O)c1ccc2ccccc2c1	-81
Cc1ccc(NC(=O)CCc2ccc(C)o2)c(Br)c1	-72.1
CC(NC(=O)c1sc2ccccc2c1Cl)C1CCCO1 (stereo not drawn)	-65.4
CN(C)c1ccc(C(=O)/C=C/c2ccccc2)cc1	-159
CC1CN(C(=O)c2ccccc2)C(=Nc2cccc(S(=O)(=O)N(C)C)c2)S1 (stereo not drawn)	n
O=C(CCCOc1ccccc1)N1CCCCC1	n
Cn1c(-c2ccc(Cl)nc2)nc2ccccc21	-65
CCOc1ccc(OCCOc2ncnc3ccccc23)cc1	-70
COc1ccccc1N1CCN(Cc2cc(Br)c(O)c3ncccc23)CC1	n
CC(C)Oc1cccc(C(=O)NC(=S)Nc2ccccc2)c1	-89.6
COc1ccc(/C=C/C(=O)NC(=S)N2CCN(c3ccccn3)CC2)cc1	-121.6
N/C(=N\c1nc2ccccc2o1)NC(=O)c1ccccc1	-194
Cc1nc(NC(=O)c2cccnc2)ccc1Br	-83
O=C(Cn1nnc2ccccc21)c1ccc(Br)cc1	-82
SMILES	aSyn 5UTR act
Cc1cc2cc(CN(Cc3ccco3)S(=O)(=O)c3c(C)ccc4nsnc34)c(=O)[nH]c2cc1C	n
CC(C)=CC(=O)Nc1nc2ccc([N+](=O)[O-])cc2s1	-83.0
COc1ccc2cc1Oc1ccc(cc1)CC1c3c(cc(OC)c4c3Oc3cc5c(cc3O4)CCNC5C2)CCN1C (stereo not drawn)	n
Cc1ccc(NC(=O)NC(=S)NC(=O)c2ccccc2)cc1	-125
CC/C(=N\Nc1nncc2ccccc12)c1ccc(F)cc1	-190
COc1ccc(NS(=O)(=O)c2ccc(N3CCCC3)c(NC(=S)Nc3cccc(C)c3C)c2)cc1	-132
Cc1ccc(C(=O)Oc2ccc(/C=C3\C(=N)N4N=C(N5CCOCC5)SC4=NC3=O)cc2)cc1	-61.9
CCOC(=O)c1csc(NC(=O)C2CCCCC2)n1	-103.0
Cn1ccnc1CN1CCCCC1C(=O)Nc1ccc(Oc2cccnc2)cc1 (stereo not drawn)	-76.9
C=C(C)COc1ccc(-c2[nH]ncc2-c2ccc(Br)cc2)c(O)c1	n
O=C(N=c1nc2ccccn2s1)c1ccccc1	-180
O=C1OC(c2ccccc2)=C/C1=C/N1CCCCC1	-185
COc1ccc(/C=N/n2cc(-c3ccccc3)nc2N)cc1	-134
Cc1ccc(OCc2ccc(-c3ccccc3)cc2)c([N+](=O)[O-])n1	-83.6
O=C(Nc1ccc2oc(=O)ccc2c1)c1ccco1	-74.7
CC(=O)Nc1cccc(C(=O)OCC(=O)N2CCC(c3ccccc3)=N2)c1	-89
Cn1sc(NC(=O)c2cccc(Cl)c2)nc1=O	-118
O=[N+]([O-])c1ccc(NNC(=S)Nc2ccc(F)cc2)cc1	-157.2
CC1CC(C)(C)NC(=S)N1CCCC(=O)Nc1ccc2c(c1)OCCO2 (stereo not drawn)	-91
CCOC(=O)C1(Cc2ccccc2)CCCN(C(=O)C=C(C)C)C1 (stereo not drawn)	-137
CCCNC(=O)Cn1nc([N+](=O)[O-])c([N+](=O)[O-])c1C	-77.2
O=C(Nc1ccc(CN2CCOCC2)cc1)c1ccc(F)cc1	-117
CCCCc1ccc(-c2nc(NC(=O)C3C4CCC(O4)C3C(=O)O)sc2C)cc1 (stereo not drawn)	-128
c1ccc(/N=C2\N=C(Nc3ccccn3)c3ccccc32)nc1	n
COc1ccc(C(=O)/C=C/Nc2cc(C)on2)cc1	-94
SMILES	aSyn 5UTR act
Clc1nc2ccccc2cc1/C=N/Nc1nc2ccccc2[nH]1	-97
O=C1SC(SC(=Nc2ccccc2)Nc2ccccc2)C(=O)N1c1ccccc1 (stereo not drawn)	-132
O=C(c1cc2cc3ccc(Cl)cc3nc2o1)N1CCCCCC1	-95
Brc1cccc(Nc2nc(-c3cccnc3)cs2)c1	-150.3
Cc1ccc(-c2csc(=S)[nH]2)cc1	-113
CN(C)c1ccc(/C=C/C=C2/SC(=S)N(c3ccccc3)C2=O)cc1	-76.0
Cc1ccc(Nc2ccc(C(=O)O)cc2N)cc1	-107
O=C(Nc1ccccn1)C(=O)Nc1ccccn1	-95
CNC(=O)c1ccc(NC(=O)Nc2ccccc2)cc1	-71
O=C(O)c1cccc(COc2ccccc2Cl)c1	n
Cc1cc2cc(CNC(=O)Nc3ccccc3)ccc2[nH]1	-98
Fc1ccc(CCNC(=S)Nc2ccc(F)cc2)cc1	-76
CN(C)/C=N/C(=S)Nc1ccc(Cl)cc1Cl	-107.5
COc1ccc(OCc2cc(C(=O)NC3CCOC(C)(C)C3)no2)c2ccccc12 (stereo not drawn)	-183.3
Nc1ccc2oc(CCc3ccccc3)nc2c1	-118
COc1cccc2cc(NC(=O)C3CCCCC3)c(=O)oc12	-162.2
COc1cc(SC)ccc1C(=O)NCC1CCCCC1	-67
O=C(NCCSc1ccccc1)c1ccc(CN2CCOCC2)cc1	-126
Clc1cccc(OCc2nnc(-c3ccccc3Br)o2)c1	-67.9
COC(=O)c1c(NC(C)=O)sc(C(=O)Nc2ccccc2)c1C	-85.3
NNc1nc2c(-c3cccc(C(F)(F)F)c3)nnn2c2ccccc12	-71
COc1ccc(NC(=O)c2cc3ccccc3o2)cc1OC	-149.7
Oc1oc(-c2ccccc2)nc1/C=N/c1ccccn1	-86
Cc1cccc(NC(=S)NC(=O)c2ccc(-c3ccccc3)cc2)n1	-109
COc1cccc2cc(CC(=O)c3ccc(C)cc3C)c(=O)oc12	-185
SMILES	aSyn 5UTR act
O=C(Nc1nc2c(s1)CCc1ccccc1-2)c1cccs1	-110
CC(C)CCN1C(=O)c2cccc3c(N)ccc(c23)C1=O	n
Cc1cccnc1NC(=S)NCCc1ccccc1	-155
N#CC1CC(c2ccccc2)Nc2cc(Cl)ccc2N1 (stereo not drawn)	-331
Cc1nn(C)c(C)c1CNC(=O)Nc1ccc2c(c1)OCO2	-72
Cc1cc(C(=O)N/N=C/c2ccc([N+](=O)[O-])s2)n[nH]1	n
COc1ccc(C(=O)N=c2sc3ccccc3n2C)cc1	-193
Fc1cccc(/C=N/Nc2nc3ccccc3[nH]2)c1	-160
Cc1ccc(NC(=O)CNCc2ccccc2)c(Br)c1	-68.1
N#Cc1c(N2CCOCC2)nsc1-c1ccc(C(F)(F)F)cc1	-134
Cc1ccccc1-n1c(C)cc(/C=N/Nc2ccc([N+](=O)[O-])cn2)c1C	-75.8
CCOC(=O)c1ccc(N/C=C/C(=O)C(C)(C)C)cc1	-137
O=C(O)CCSc1ncnc2sc(-c3ccccc3)cc12	n
Cc1ccc(NC2=C(Cl)C(=O)OC2OC(C)C)c(C)c1 (stereo not drawn)	n
